Assay results published in PubChem BioAssay (Tox21).
Inconclusive results are not listed. Where a call stands in place of a potency, no number is given. Values without a mark were called inactive. Calls of active or inactive are those of the source. Unless noted, the call rests on the fitted dose curve; in most records, active means well fitted curve in the direction sought with a large enough effect in the repeat runs; inconclusive means weak or mixed curves; inactive means no such curve, though single readings can be large; an effect the other way counts as inactive or inconclusive.

How the values were obtained:
[1] = qHTS assay to identify aromatase inhibitors - cell viability counter screen (AID 743084);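 further: cells stimulated with testosterone during compound exposure; nearly all actives have a fitted effect of over 55% in size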; further: potency means the concentration at half of the fitted maximal effect
[2] = molecular target: Aryl hydrocarbon receptor (Homo sapiens) (UniProt P35869); assay: qHTS assay to identify small molecule that activate the aryl hydrocarbon receptor (AhR) signaling pathway (AID 743085); further: nearly all actives have a fitted effect of over 15% in size; further: potency means the concentration at half of the fitted maximal effect;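 on activation: HG2L7.5c1 human HepG2 liver cells with stably integrated DRE-driven firefly reporter; series mostly up to about 70 µM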
Summary of the method: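 Luminescence read-out: ONE-Glo reagent, 30 min at room temperature, in HG2L7.5c1 HepG2 reporter cells treated 24 h at 37C. Viability was measured beforehand by CellTiter-Fluor fluorescence after 30 min at 37C.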

[3] = molecular target: Peroxisome proliferator-activated receptor gamma (Homo sapiens) (UniProt P37231); assay: qHTS assay to identify small molecule agonists of the peroxisome proliferator-activated receptor gamma (PPARg) signaling pathway (AID 743094; active means well fitted activation curve with a large enough effect in the signal ratio in the repeat runs, not every such curve was filed as active; the % refers to the signal ratio; further: potency means the concentration at half of the fitted maximal effect)
Summary of the method: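 GeneBLAzer PPARg UAS-bla HEK293H cells were plated, rested 5 h, then exposed to compounds for 17 h at 37C. Beta-lactamase activity was read by LiveBLAzer B/G FRET substrate fluorescence after 1 h at room temperature.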

[4] = molecular target: Peroxisome proliferator-activated receptor gamma (Homo sapiens) (UniProt P37231); assay: qHTS assay to identify small molecule antagonists of the peroxisome proliferator-activated receptor gamma (PPARg) signaling pathway (AID 743191; calls by dose curve; further: nearly all actives have a fitted effect of over 30% in size; further: potency means the concentration at half of the fitted maximal effect)
Summary of the method: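 GeneBLAzer PPARg UAS-bla HEK293H cells carrying a UAS-driven beta-lactamase reporter were plated at 3000 cells/well, preincubated 5 h at 37C, then given compound for 17 h at 37C; LiveBLAzer B/G FRET substrate was read after 1 h at room temperature.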

[5] = qHTS assay to identify small molecule antagonists of the peroxisome proliferator-activated receptor gamma (PPARg) signaling pathway - cell viability counter screen (AID 743194); further: nearly all actives have a fitted effect of over 55% in size; further: potency means the concentration at half of the fitted maximal effect
Summary of the method: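 PPARg-UAS-bla HEK293H cells were plated, rested 5 h at 37 C, then treated with compounds plus rosiglitazone (50 nM final) for 17 h at 37 C; viability was then read by CellTiter-Glo luminescence after 30 min at room temperature.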

[6] = qHTS assay for small molecule agonists of the antioxidant response element (ARE) signaling pathway - cell viability counter screen (AID 743203; calls by dose curve; further: nearly all actives have a fitted effect of over 55% in size; further: potency means the concentration at half of the fitted maximal effect)
Summary of the method: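 ARE-bla HepG2 cells were plated, rested 5 h at 37C/5% CO2, then exposed to compounds in DMSO for 16 h. Viability was read as CellTiter-Glo luminescence after 30 min at room temperature, in the same wells as the ARE screen.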

[7] = qHTS assay for small molecule activators of the heat shock response signaling pathway - cell viability counter screen (AID 743209); further: nearly all actives have a fitted effect of over 50% in size
Summary of the method: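 HSE-bla HeLa cells plated overnight, then exposed to Tox21 compounds (23 nL in DMSO) for 5 h at 37 C. After the bla reporter read, CellTiter-Glo was added in the same wells and luminescence read after 30 min at room temperature.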

[8] = qHTS assay for small molecule activators of the heat shock response signaling pathway (AID 743210; active means well fitted activation curve with a large enough effect in the signal ratio in the repeat runs, with a control signal flat, not every such curve was filed as active; the % refers to the signal ratio; further: series mostly up to about 63 µM)
Summary of the method: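 HSE-bla HeLa cells (beta-lactamase reporter under heat shock response elements) were exposed to compounds for 5 h at 37 C, then loaded with LiveBLAzer B/G FRET substrate for 2.5 h at room temperature before fluorescence reading.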

[9] = qHTS assay for small molecule agonists of the antioxidant response element (ARE) signaling pathway (AID 743202; active means well fitted activation curve with a large enough effect in the signal ratio in the repeat runs, not every such curve was filed as active; the % refers to the signal ratio; further: potency means the concentration at half of the fitted maximal effect)
Summary of the method: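 Read-out: LiveBLAzer B/G FRET substrate fluorescence after 2 h at room temperature, following 16 h compound treatment at 37 C of HepG2 cells carrying an ARE-driven beta-lactamase reporter.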

[10] = qHTS assay to identify small molecule that activate the aryl hydrocarbon receptor (AhR) signaling pathway - cell viability counter screen (AID 743086); further: nearly all actives have a fitted effect of over 45% in size; further: potency means the concentration at half of the fitted maximal effect
Summary of the method: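 HepG2-AhR-luc (HG2L7.5c1) cells, 4000/well, were preincubated 5 h at 37C, exposed to compound in qHTS format for 24 hr at 37C, then given CellTiter-Fluor for 30 min; viability was read as fluorescence in the reporter wells.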

Aryl hydrocarbon receptor (Homo sapiens), sequence (P35869 whole entry, looked up): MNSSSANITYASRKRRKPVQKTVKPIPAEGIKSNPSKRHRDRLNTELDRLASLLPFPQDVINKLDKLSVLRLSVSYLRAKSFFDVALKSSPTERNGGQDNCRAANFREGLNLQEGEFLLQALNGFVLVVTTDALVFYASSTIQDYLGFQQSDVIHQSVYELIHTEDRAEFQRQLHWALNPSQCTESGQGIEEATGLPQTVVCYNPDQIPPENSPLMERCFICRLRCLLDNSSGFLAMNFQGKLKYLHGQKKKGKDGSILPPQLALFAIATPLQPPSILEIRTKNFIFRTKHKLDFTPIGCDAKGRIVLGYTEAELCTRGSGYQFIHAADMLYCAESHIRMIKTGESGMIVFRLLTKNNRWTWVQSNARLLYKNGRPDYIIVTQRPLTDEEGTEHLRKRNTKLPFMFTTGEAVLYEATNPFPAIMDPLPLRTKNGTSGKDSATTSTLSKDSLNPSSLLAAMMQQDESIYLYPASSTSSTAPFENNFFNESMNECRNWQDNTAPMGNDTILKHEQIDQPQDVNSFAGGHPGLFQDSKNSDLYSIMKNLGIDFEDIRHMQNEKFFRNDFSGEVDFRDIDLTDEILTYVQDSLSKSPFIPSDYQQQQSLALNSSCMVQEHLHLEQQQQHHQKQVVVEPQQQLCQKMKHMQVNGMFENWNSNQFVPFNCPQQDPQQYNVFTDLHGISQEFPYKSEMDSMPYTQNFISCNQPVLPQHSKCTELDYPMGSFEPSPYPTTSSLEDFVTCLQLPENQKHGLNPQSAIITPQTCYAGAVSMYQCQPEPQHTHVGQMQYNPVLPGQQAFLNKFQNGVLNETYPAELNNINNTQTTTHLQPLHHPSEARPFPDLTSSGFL
Peroxisome proliferator-activated receptor gamma (Homo sapiens), sequence (P37231 whole entry, looked up): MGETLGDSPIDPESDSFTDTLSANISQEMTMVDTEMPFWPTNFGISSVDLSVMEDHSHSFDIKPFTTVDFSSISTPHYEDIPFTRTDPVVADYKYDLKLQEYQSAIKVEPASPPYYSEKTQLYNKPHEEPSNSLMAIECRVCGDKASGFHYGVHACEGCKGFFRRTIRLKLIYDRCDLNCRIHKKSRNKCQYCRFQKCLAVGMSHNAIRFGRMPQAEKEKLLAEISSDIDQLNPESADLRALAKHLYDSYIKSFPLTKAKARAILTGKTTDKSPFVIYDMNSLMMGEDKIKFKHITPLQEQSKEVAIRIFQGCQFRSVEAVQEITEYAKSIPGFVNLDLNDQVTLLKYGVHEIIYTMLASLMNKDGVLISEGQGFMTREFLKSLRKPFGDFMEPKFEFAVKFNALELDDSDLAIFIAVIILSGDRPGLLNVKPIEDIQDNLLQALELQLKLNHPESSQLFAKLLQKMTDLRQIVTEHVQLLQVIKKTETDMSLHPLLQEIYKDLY

Compound | Potency [1] | Potency [2] | Potency [3] | Potency [4] | Potency [5] | Potency [6] | Potency [7] | Potency [8] | Potency [9] | Potency [10]
CC(C)OC(=O)C(C)N(C(=O)c1ccccc1)c1ccc(F)c(Cl)c1 (stereo not drawn) | inactive | inactive | inactive | inactive | inactive | inactive | inactive | inactive | – | –
C=CC(=O)OCCOCCOC(=O)C=C | 13.7 µM (active) | inactive | – | – | – | inactive | – | – | 30.8 µM (active) | –
CCCCC/C=C\C/C=C\CCCCCCCC(=O)NC(C)c1ccccc1 (stereo not drawn) | inactive | – | inactive | – | inactive | inactive | inactive | – | 29.8 µM (active) | inactive
COc1ccc(C(=O)c2ccc(OC)cc2O)c(O)c1 | inactive | – | inactive | – | – | inactive | inactive | inactive | – | inactive
c1cc(CCCc2ccncc2)ccn1 | inactive | – | inactive | – | inactive | inactive | – | inactive | – | inactive
C=CCOC(=O)CCC1CCCCC1 | – | inactive | inactive | inactive | – | inactive | inactive | – | inactive | inactive
O=S(c1cc(Cl)cc(Cl)c1O)c1cc(Cl)cc(Cl)c1O | – | inactive | – | – | 26.6 µM (active) | 11.9 µM (active) | – | – | – | inactive
CCCCCC[C@@H](O)C/C=C\CCCCCCCC(=O)OC | inactive | – | inactive | – | inactive | inactive | inactive | inactive | – | inactive
C#C[C@]1(O)CC[C@H]2[C@@H]3CCc4cc(OC5CCCC5)ccc4[C@H]3CC[C@@]21C | inactive | – | inactive | – | inactive | – | inactive | inactive | – | inactive
Brc1c2ccccc2cc2ccccc12 | inactive | – | 49.5 µM (active) | – | inactive | – | inactive | – | – | inactive
O=C1CCCCCCCCCCCC(=O)OCCO1 | – | inactive | inactive | – | inactive | inactive | inactive | inactive | – | inactive
CCCOC(C(=O)OC1CCN(C)CC1)(c1ccccc1)c1ccccc1 | – | inactive | inactive | inactive | inactive | inactive | inactive | inactive | – | 29.8 µM (active)
O=C(CS)Nc1ccccc1 | inactive | – | inactive | – | – | inactive | inactive | – | inactive | –
Nc1cc(C(=O)O)c(O)c(S(=O)(=O)O)c1 | – | inactive | inactive | – | inactive | inactive | – | inactive | inactive | inactive
CC(C)CC(=O)C1C(=O)c2ccccc2C1=O | inactive | – | – | – | inactive | inactive | inactive | inactive | – | inactive
CCN(CC)CCNc1ccc(CNC=O)c2sc3ccc(OC)cc3c(=O)c12 | 48.6 µM (active) | – | – | 12.3 µM (active) | – | 48.6 µM (active) | – | inactive | – | 5.45 µM (active)
C[Si](C)(CCCN)O[Si](C)(C)CCCN | inactive | – | inactive | – | inactive | inactive | inactive | inactive | – | inactive
CN(C)CCCN1c2ccccc2Sc2ccccc21 | – | inactive | inactive | – | – | – | – | inactive | – | inactive
CN1CCC(=C2c3ccccc3Sc3ccccc32)CC1 | – | inactive | inactive | inactive | – | – | inactive | inactive | inactive | 29.8 µM (active)
CCCCCCCCCCCCCCOS(=O)(=O)O | – | inactive | inactive | inactive | inactive | 61.1 µM (active) | – | – | – | inactive
CCCCC1=NC2(CCCC2)C(=O)N1Cc1ccc(-c2ccccc2-c2nn[nH]n2)cc1 | – | inactive | – | inactive | inactive | inactive | inactive | inactive | – | inactive
Cc1cccc(C)c1OCC(=O)N[C@@H](Cc1ccccc1)[C@@H](O)C[C@H](Cc1ccccc1)NC(=O)[C@H](C(C)C)N1CCCNC1=O | – | inactive | – | – | – | inactive | inactive | – | – | 23.7 µM (active)
CN1C[C@H]2c3ccccc3Oc3ccc(Cl)cc3[C@@H]2C1 | – | 13.3 µM (active) | inactive | inactive | – | inactive | inactive | – | – | –
O=C1[C@H]2CCCC[C@H]2C(=O)N1CCCCN1CCN(c2nsc3ccccc23)CC1 | 29.8 µM (active) | – | – | – | inactive | inactive | – | inactive | 23.7 µM (active) | –
O=C(Cl)c1cc(C(=O)Cl)cc(C(=O)Cl)c1 | – | inactive | inactive | inactive | inactive | – | inactive | – | – | inactive
COc1ccc(C(=O)Nc2nc3ccccc3c(NCc3ccccc3)c2C#N)cc1 | – | 7.7 µM (active) | – | 1.74 µM (active) | inactive | inactive | inactive | inactive | – | –
C[N+]1(C)CCC(OC(=O)C(O)(c2ccccc2)C2CCCC2)C1 (stereo not drawn) | inactive | – | inactive | – | inactive | inactive | inactive | inactive | – | inactive
Clc1ccc2c(c1)CCc1cccnc1C2=C1CCNCC1 | – | inactive | – | inactive | inactive | – | – | inactive | – | –
COC(=O)C1=C(C)NC(COC(N)=O)=C(C(=O)OC(C)C)C1c1cccc(Cl)c1Cl (stereo not drawn) | – | inactive | 21.3 µM (active) | – | – | inactive | inactive | – | – | –
CCCCCCCCCCCCCCCCCCOS(=O)(=O)O | – | inactive | – | – | – | 61.1 µM (active) | – | – | – | inactive
